Assay results published in PubChem BioAssay (NCATS).
Records with an inconclusive call do not appear. Activity calls are given as the source filed them. Calls come from the whole dose curve; as a rule, active = well fitted inhibition curve with a large enough effect; inconclusive = small, poorly fitted or top-dose-only effect; inactive = flat fitted curve, though single readings scatter. Where a SMILES comes first, the peptide text is derived from it.

Legend:
[1] = system: CRL-7250; assay: Cytotoxic Profiling of Annotated Libraries Using Quantitative High-Throughput Screening (AID 1296008); settings: Five cell lines viability, CellTiter-Glo ATP luminescence, 48-72 h; max response: active compounds read low; for max response: % is set by controls: 0 for no effect and ±100 for the full control effect
Method in brief: (§1)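 Cytotoxicity was measured as CellTiter-Glo ATP luminescence, read after 10 min at room temperature. Compound treatment of the cells lasted 48 or 72 hr at 37 degrees Celsius in a qHTS format.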

[2] = system: HaCat; assay: as above; settings: Five cell lines viability, CellTiter-Glo ATP luminescence, 48-72 h; max response: active compounds read low
Method in brief: as §1

[3] = system: KB-3-1; assay: as above; settings: Five cell lines viability, CellTiter-Glo ATP luminescence, 48-72 h; max response: active compounds read low
Method in brief: as §1

[4] = system: NIH3T3; assay: as above; settings: Five cell lines viability, CellTiter-Glo ATP luminescence, 48-72 h; max response: active compounds read low
Method in brief: as §1

[5] = system: HACAT; assay: qHTS assay to identify novel small-molecules to repurpose for Merkel cell carcinoma treatment (AID 1296009); settings: MCC and control cell lines, CellTiter-Glo viability, 72 h; at 44.8 µM (top of the series) unless noted
Method in brief: (§2)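 Cell viability measured by CellTiter-Glo following 72 hr compound treatment at 37 degree celsius, with NPC and MIPE libraries tested in 8- and 11-point concentration series.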

[6] = system: NIH3T3; assay: as above; settings: MCC and control cell lines, CellTiter-Glo viability, 72 h; at 44.8 µM (top of the series) unless noted
Method in brief: as §2

[7] = system: HEK293T; assay: as above; settings: MCC and control cell lines, CellTiter-Glo viability, 72 h; at 44.8 µM (top of the series) unless noted
Method in brief: as §2

Measured: max response
Note: nearly all actives have a fitted effect of over 60% in size.

C=C1CC/C=C(/CO)C(=O)C[C@@H]2[C@@H]1C[C@@]2(C)COC(C)=O
inactive: [1] | [2] | [3] 5.17% | [4] | [5] | [6]

C/C=C(\C)C(=O)OC[C@H]1O[C@@H](O[C@H]2[C@@H](O[C@H]3O[C@H](COC(=O)/C(C)=C/C)[C@@H](O)[C@H](O)[C@H]3O[C@@H]3O[C@H](CO)[C@@H](O)[C@H](OC(=O)/C(C)=C/C)[C@H]3O)O[C@H](COC(=O)/C(C)=C/C)[C@@H](O)[C@@H]2O)[C@H](O)[C@@H](O)[C@@H]1O
inactive: [1] -2.42% | [2] 2.69% | [3] | [4] | [6] inactive [at 9.27 µM]

COc1cc2c(cc1O)C(c1ccc(O)cc1)C(C)C(C)C2 (stereo unspecified)
inactive: [1] -22.8% | [2] | [3] -7.89% | [4] -6.55% | [5]

COc1cc(/C=C/C(=O)O[C@H]2C[C@@H]3C(C(=O)O)=CO[C@@H](O[C@@H]4O[C@H](CO)[C@@H](O)[C@H](O)[C@H]4O)[C@@H]3[C@H]2C)ccc1O
inactive: [1] | [2] 3.27% | [3] | [4] 1.34% | [7] inactive [at 17.4 µM]

CC1=C[C@H]2[C@@H](CC1=O)[C@H](C)C[C@H](O)[C@H]2C(C)C
inactive: [1] -22.7% | [2] | [3] -6.12% | [4] -7.42% | [5]

CC[C@H]1OC(=O)[C@H](C)[C@@H](O[C@H]2C[C@@](C)(OC)[C@@H](O)[C@H](C)O2)C(C)[C@@H](O[C@@H]2O[C@H](C)C[C@H](N(C)C)[C@H]2O)[C@](C)(O)C[C@@H](C)CN(C)[C@H](C)[C@@H](O)[C@]1(C)O (stereo partly specified)
inactive: [1] -0.571% | [2] -11.4% | [3] -2.18% | [4] | [6]

CC(O)C1CCC2C3CCC4CC(OC5OC(C(=O)O)C(O)C(O)C5O)CCC4(C)C3CCC12C (stereo unspecified)
inactive: [1] -11.7% | [2] | [3] -9.6% | [4] -3.21% | [5]

C=C(C(=O)O)[C@@H]1CC[C@@]2(C)CCC[C@@](C)(O)[C@@H]2C1
inactive: [1] -2.07% | [2] | [3] 5.56% | [4] 1.2% | [5]

CC(C)=C1CC2[C@](C)(CC[C@@H](OC(=O)C3(C)OC3C)[C@@]2(C)O)CC1=O (stereo partly specified)
inactive: [1] | [2] | [3] 6.8% | [4] -3.35% | [5]

CC1=C2C(=O)C=C(CO)C2[C@H]2OC(=O)[C@H](C)[C@@H]2[C@@H](OC(=O)Cc2ccc(O)cc2)C1 (stereo partly specified)
inactive: [1] | [2] 3.29% | [3] | [4] | [6] inactive [at 17.4 µM]

CC1(C)C(=O)CCC2(C)C1C(O)C=C1COC(=O)C12O (stereo unspecified)
inactive: [1] -15.2% | [2] | [3] 7.63% | [4] -3.93% | [5]

O=C(OC[C@H]1O[C@H](O[C@H]2CO[C@H](CO)[C@@H](O)[C@@H]2O)[C@H](O)[C@@H](O)[C@H]1O)c1ccccc1
inactive: [1] -5.33% | [2] -15.9% | [3] -0.911% | [4] 4.33% | [7] inactive [at 17.4 µM]

CC1(C)C2CC[C@]3(C)C(C(=O)C=C4[C@H]5C[C@@](C)(C(=O)O)CC[C@]5(C)CC[C@]43C)[C@@]2(C)CC[C@@H]1O (stereo partly specified)
inactive: [1] | [2] | [3] | [4] 2.21% | [5] inactive [at 17.4 µM]

COc1cc(C)c(C(=O)O[C@@H]2[C@H](O)[C@@H](CO)O[C@H]2n2ccc(=O)[nH]c2=O)c(OC)c1
inactive: [1] | [2] | [3] | [4] 2.52% | [5] inactive [at 17.4 µM]

C=C1CC2C3(C)C(O)CC(=O)C(C)(C)C3C(O)C(OC(C)=O)C2(C)C2C(=O)OC(C)(C(=O)OC)C(=O)C12C (stereo unspecified)
inactive: [1] | [2] | [3] | [4] -16.8% | [5] inactive [at 17.4 µM]

CCC(C)/C=C(C)/C=C/C1=CC2=C(Cl)C(=O)C(C)(OC(C)=O)C(=O)C2=CN1CCCCC(N)C(=O)O (stereo unspecified)
inactive: [1] -2.74% | [2] | [3] | [4] 3.52% | [5] inactive [at 17.4 µM]

C=C1[C@H](OC(C)=O)[C@H]2[C@@H](OC(=O)c3ccccc3)[C@@H](C)C[C@]2(O)[C@@H](OC(C)=O)[C@H](C)/C=C/C(C)(C)C(=O)[C@H](OC(C)=O)[C@H]1OC(C)=O
inactive: [1] 3.14% | [2] | [3] | [4] 3.53% | [5] inactive [at 17.4 µM]

O=C(O)CC1(O)C(=O)Nc2ccccc21 (stereo unspecified)
inactive: [1] | [2] -2.76% | [3] 6.03% | [4] 3.37% | [7] inactive [at 92 µM]

COc1cc(/C=C/CO[C@@H]2O[C@H](CO)[C@@H](O)[C@H](O)[C@H]2O)cc(OC)c1O[C@@H]1O[C@H](CO)[C@@H](O)[C@H](O)[C@H]1O
inactive: [1] -7.94% | [2] | [3] | [4] | [5] inactive [at 17.4 µM] | [6] inactive [at 17.4 µM]

C[C@H]1CCN2C[C@]34C[C@@]5(C(=O)Nc6c5ccc5c6OC=CC(C)(C)O5)C(C)(C)C3C[C@]12C(=O)N4C (stereo partly specified)
inactive: [1] | [2] | [3] -2.39% | [4] 3.63% | [5] inactive [at 17.4 µM]

C=C[C@@]1(C)CCC2=C([C@H]1OC(C)=O)[C@H](OC(C)=O)CC1[C@](C)(C(=O)OC)CC[C@H](OC(C)=O)[C@]21C (stereo partly specified)
inactive: [1] -6.44% | [2] | [3] | [4] | [5] inactive [at 17.4 µM] | [6] inactive [at 17.4 µM]

CC(C)C1NC(=O)CNC(=O)C2CCCN2C(=O)C(Cc2c[nH]c3ccccc23)NC(=O)CNC(=O)C(Cc2ccc(O)cc2)NC(=O)CNC1=O (stereo unspecified) (cyclo(GVGYGWP); configuration not given here)
inactive: [1] -2.61% | [2] | [3] | [4] -0.317% | [5] inactive [at 17.4 µM]

C=C1CC[C@]2(C(=O)O[C@@H]3O[C@H](CO)[C@@H](O)[C@H](O)[C@H]3O)CC[C@]3(C)C(=CCC4[C@@]5(C)C[C@H](O)[C@@H](O[C@@H]6O[C@H](C(=O)O)[C@@H](O)[C@H](O)[C@H]6O)[C@](C)(C=O)C5CC[C@]43C)C2C1 (stereo partly specified)
inactive: [1] 4.09% | [2] -21.8% | [3] 9.97% | [4] | [6] inactive [at 9.27 µM]

CC(O)/C=C/C1(O)C(C)C(O)C(O[C@@H]2O[C@H](CO)[C@@H](O)[C@H](O)[C@H]2O)CC1(C)C (stereo partly specified)
inactive: [1] -7.69% | [2] | [3] 0.447% | [4] | [5] inactive [at 17.4 µM] | [6] inactive [at 17.4 µM]

CC(=O)O[C@@H]1C(O)C[C@@]2(C)C(CC[C@@H](C)C23Cc2c(O)cc4c(c2O3)CNC4=O)C1(C)C (stereo partly specified)
inactive: [1] 0.238% | [2] | [3] -3.56% | [4] -7.87% | [5] inactive [at 17.4 µM]

C[C@]1(O)CC[C@@H]2C(C(=O)O)=CO[C@@H](O[C@@H]3O[C@H](COC(=O)/C=C/c4ccc(O)c(O)c4)[C@@H](O)[C@H](O)[C@H]3O)[C@@H]21
inactive: [1] | [2] | [3] 9.19% | [4] | [5] inactive [at 17.4 µM] | [6] inactive [at 17.4 µM]

CCOC(=O)COc1ccc2c(c1)C[C@@H](NC[C@H](O)c1cccc(Cl)c1)CC2
inactive: [1] | [2] | [3] 7.38% | [4] 1.73% | [5]

CC(=O)OC(C)(C)/C=C/C(=O)[C@](C)(O)C1[C@H](O)C[C@@]2(C)[C@@H]3CC=C4[C@@H](C[C@H](O[C@@H]5O[C@H](CO)[C@@H](O)[C@H](O)[C@H]5O)C(=O)C4(C)C)[C@]3(C)C(=O)C[C@]12C (stereo partly specified)
inactive: [1] | [2] | [3] 1.94% | [4] | [5] inactive [at 17.4 µM] | [6] inactive [at 17.4 µM]

CC(=O)Nc1cccc2c1c(Sc1ccc(Cl)cc1)c(C)n2CC(=O)O
inactive: [1] -5.82% | [2] -2.39% | [3] -3.16% | [4] | [6]

CC1(C)C(=O)N2c3ccccc3C(O)(CC(C(=O)O)n3cnc4ccccc4c3=O)C2N1O (stereo unspecified)
inactive: [1] 0.472% | [2] | [3] 4.14% | [4] 1.17% | [5] inactive [at 17.4 µM]

CC1C2=CC(=O)OC2(O)CC2C1C(OC(=O)c1ccccc1)C(OC(=O)c1ccccc1)C1(O)C2(C)CCC(O)C1(C)C(=O)O (stereo unspecified)
inactive: [1] -2.75% | [2] | [3] -1.08% | [4] -2.68% | [5] inactive [at 17.4 µM]

CC(=O)OC1CC2(C)C(CCC(C)C23Cc2c(O)cc4c(c2O3)CNC4=O)C(C)(C)C1O (stereo unspecified)
inactive: [1] -8.86% | [2] -6.41% | [3] | [4] -10.8% | [7] inactive [at 17.4 µM]
